Measured values from article PMC5540273 (PLoS ONE, 2017).

Assays:
Details in all cases: concentration: 1 μM, replicates: in singlicate; n = 1
AAK1 = system: AAK1
ABL1-nonphosphorylated = system: ABL1-nonphosphorylated
ABL1-phosphorylated = system: ABL1-phosphorylated
ABL2 = system: ABL2
ACVR1B = system: ACVR1B
ACVR1 = system: ACVR1
ACVR2A = system: ACVR2A
ACVR2B = system: ACVR2B
ACVRL1 = system: ACVRL1
ADCK3 = system: T1, ADCK3
T1 construct: gene CABC1
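Also: KINOMEscan kinase panel screen.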

Structure (SMILES) | %Inh (AAK1) [%] | %Inh (ABL1-nonphosphorylated) [%] | %Inh (ABL1-phosphorylated) [%] | %Inh (ABL2) [%] | %Inh (ACVR1B) [%] | %Inh (ACVR1) [%] | %Inh (ACVR2A) [%] | %Inh (ACVR2B) [%] | %Inh (ACVRL1) [%] | %Inh (ADCK3) [%]
CCNc1nccc(-c2c(-c3ccc(F)cc3)ncn2C2CCN(C)CC2)n1 | 20 | 30 | 7 | 0 | 0 | 0 | 0 | 0 | 0 | 12
COc1cccc(NC(=O)NCCNc2ccnc(Nc3ccc(F)cc3)n2)c1 [GSK1379879] | 0 | 0 | 0 | 6 | 0 | 0 | 0 | 0 | 0 | 14
COc1ccc(NC(=O)c2ccoc2)cc1-c1ccc(C(=O)NCC2CC2)cc1 [GW810437] | 0 | 24 | 1 | 5 | 4 | 0 | 0 | 17 | 10 | 0
CNc1nccc(-c2ccc3c(N)n[nH]c3c2)n1 [GSK2206003] | 74 | 7 | 3 | 20 | 10 | 7 | 8 | 67 | 0 | 1
COc1cc(Nc2nccc(N3CCC(NS(=O)(=O)c4ccc(NC(C)=O)cc4)CC3)n2)cc(OC)c1OC [GSK1379825] | 68 | 0 | 2 | 38 | 34 | 66 | 47 | 59 | 0 | 80
N#Cc1cnc2cc(-c3cnc(CNCCN4CCOCC4)s3)ccc2c1Nc1ccc(Oc2ccccc2)cc1 [GW664114] | 31 | 97.4 | 49 | 58 | 0 | 0 | 0 | 0 | 0 | 0
Nc1ncnc2scc(-c3ccc(NC(=O)Cc4cc(F)ccc4F)cc3)c12.O=C(O)C(F)(F)F [SB-731254-M] | 10 | 80 | 50 | 9 | 14 | 0 | 24 | 1 | 0 | 16
Cc1cccc(Nc2nc(NCCN)ncc2C(N)=O)c1 [GSK1292139] | 78 | 5 | 28 | 0 | 0 | 0 | 0 | 0 | 0 | 5
CN(c1ccc(NC(=O)N2CCN(CCCN3CCOCC3)CC2)cc1)c1ccnc(Nc2ccc(CS(C)(=O)=O)cc2)n1.Cl [GW830899] | 55 | 72 | 60 | 8 | 0 | 0 | 23 | 45 | 0 | 3
